Sampled rows, rich in hits. Any-hit rate of the full collection: about 0.9%.
PPARg SRC3 recr: PPARgamma agonists recruiting SRC-3 coactivator, primary screen, biochemical; Peroxisome proliferator-activated receptor gamma (Homo sapiens), P37231; biochemical PPARgamma/SRC-3 coactivator recruitment assay; activation, % at 8 µM; hit rate 0.26% among 200,000; AID 731, 2007; in the data active means activation above about 23%
Target sequence (P37231 whole entry, looked up): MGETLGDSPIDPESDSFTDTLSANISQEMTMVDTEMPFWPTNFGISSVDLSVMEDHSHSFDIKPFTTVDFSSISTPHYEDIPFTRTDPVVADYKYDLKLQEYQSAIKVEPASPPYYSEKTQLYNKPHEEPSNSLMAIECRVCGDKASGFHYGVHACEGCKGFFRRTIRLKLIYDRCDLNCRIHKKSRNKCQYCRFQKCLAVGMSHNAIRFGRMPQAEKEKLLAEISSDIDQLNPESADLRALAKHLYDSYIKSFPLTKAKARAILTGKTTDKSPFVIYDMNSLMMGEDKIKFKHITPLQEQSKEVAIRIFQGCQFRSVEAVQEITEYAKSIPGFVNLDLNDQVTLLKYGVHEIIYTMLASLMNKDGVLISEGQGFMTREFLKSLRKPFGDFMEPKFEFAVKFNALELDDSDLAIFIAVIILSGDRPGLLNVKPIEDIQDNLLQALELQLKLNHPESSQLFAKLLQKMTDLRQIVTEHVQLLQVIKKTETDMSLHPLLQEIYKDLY
SRC2 TRFRET art: TR-FRET signal artefacts, primary screen, artefact control for PPARgamma SRC-2 agonist project, biochemical; hit rate 0.4% among 200,000; TR-FRET artefact counter-screen; stronger effect = higher value; TR-FRET ratio at 8 µM
SRC1 TRFRET art: TR-FRET detection interference compounds, primary screen, artefact control for PPARgamma SRC-1 recruitment agonists, biochemical, TR-FRET emission ratio. hit rate 0.34% among 99,000. TR-FRET ratio at 8 µM. AID 1051, 2008. TR-FRET detection artefact counter-screen; stronger effect = higher value; in the data active means TR-FRET ratio above about 2300
SRC3 TRFRET art: TR-FRET detection interference compounds, artefact control for PPARgamma SRC-3 recruitment agonists, biochemical, TR-FRET ratio. TR-FRET artefact counter-screen, PPARgamma/SRC-3 format; stronger effect = higher value. TR-FRET ratio at 8 µM. hit rate 0.39% among 99,000
PPARg SRC-2 ag: agonists of PPARg-SRC-2 recruitment, primary screen, biochemical, HTS; Peroxisome proliferator-activated receptor gamma (Homo sapiens), P37231; PPARgamma LBD-SRC-2 recruitment; activation, % at 8 µM; hit rate 0.34% among 200,000; AID 1032, 2008; in the data active means activation above about 22%
PPARg SRC-1 ag: PPARgamma agonists recruiting SRC-1 coactivator, primary screen, biochemical; PPARgamma-SRC-1 coactivator recruitment biochemical assay; activation, % at 8 µM; hit rate 0.41% among 200,000; in the data active means activation above about 19%
Numbers stand for hits. Unless noted, no stated cut-off is given here; in the data, active means TR-FRET ratio above about 2000; inactive means the rest.

How did Cc1c(C(=O)O)c(C(=O)O)nc2ccc(N3CCOCC3)cc12 do in these assays?
PPARg SRC3 recr: inactive; SRC2 TRFRET art: inactive; SRC1 TRFRET art: inactive; SRC3 TRFRET art: inactive; PPARg SRC-2 ag: inactive; PPARg SRC-1 ag: inactive

How did O=[N+]([O-])c1cccc(/C=N/NS(=O)(=O)c2ccccc2)c1 do in these assays?
PPARg SRC3 recr: inactive; SRC2 TRFRET art: inactive; SRC1 TRFRET art: inactive; SRC3 TRFRET art: inactive; PPARg SRC-2 ag: inactive; PPARg SRC-1 ag: inactive

Results for COc1ccc(-n2c(O)c(/C=N/NS(=O)(=O)c3cccc([N+](=O)[O-])c3)c3ccccc3c2=O)cc1OC ?
PPARg SRC3 recr: inactive; SRC2 TRFRET art: inactive; SRC1 TRFRET art: inactive; SRC3 TRFRET art: inactive; PPARg SRC-2 ag: inactive; PPARg SRC-1 ag: 22

What do the screens show for `Cn1c(/C(C#N)=C(\O)COc2ccc3ccccc3c2)nc2ccccc21`?
PPARg SRC3 recr: inactive; SRC2 TRFRET art: 2360; SRC1 TRFRET art: inactive; SRC3 TRFRET art: inactive; PPARg SRC-2 ag: 32; PPARg SRC-1 ag: inactive

What do the screens show for `Cc1cccc(C(=O)NC(=S)NNC(=O)c2ccc(Cl)cc2)c1`?
PPARg SRC3 recr: inactive; SRC2 TRFRET art: inactive; SRC1 TRFRET art: inactive; SRC3 TRFRET art: inactive; PPARg SRC-2 ag: inactive; PPARg SRC-1 ag: inactive

How did CC(=O)Oc1ccc(/C=C2\N=C(C3CCCCC3)OC2=O)cc1 do in these assays?
PPARg SRC3 recr: inactive; SRC2 TRFRET art: inactive; SRC1 TRFRET art: inactive; SRC3 TRFRET art: inactive; PPARg SRC-2 ag: inactive; PPARg SRC-1 ag: inactive

What do the screens show for `NC(=O)Cc1ccc(C(=O)c2ccc(Cl)cc2Cl)s1`?
PPARg SRC3 recr: inactive; SRC2 TRFRET art: inactive; SRC1 TRFRET art: inactive; SRC3 TRFRET art: inactive; PPARg SRC-2 ag: inactive; PPARg SRC-1 ag: inactive

How did CNC(=S)N1N=C(c2ccc(C)cc2)CC1c1ccc(N(C)C)cc1 (stereo unspecified) do in these assays?
PPARg SRC3 recr: inactive; SRC2 TRFRET art: inactive; SRC1 TRFRET art: 2359; SRC3 TRFRET art: 2431; PPARg SRC-2 ag: inactive; PPARg SRC-1 ag: inactive

What do the screens show for `Cc1ccc(S(=O)(=O)N2CCCN(c3nc4cc(C)ccc4cc3C#N)CC2)cc1`?
PPARg SRC3 recr: inactive; SRC2 TRFRET art: 3009; PPARg SRC-2 ag: inactive; PPARg SRC-1 ag: inactive

Results for Cc1cccc(Nc2nnc(SCC(=O)c3ccc(Br)s3)s2)c1C ?
PPARg SRC3 recr: inactive; SRC2 TRFRET art: inactive; SRC1 TRFRET art: inactive; SRC3 TRFRET art: 2057; PPARg SRC-2 ag: inactive; PPARg SRC-1 ag: inactive

How did O=C(O)c1ccccc1NS(=O)(=O)c1ccccc1C(F)(F)F do in these assays?
PPARg SRC3 recr: inactive; SRC2 TRFRET art: inactive; PPARg SRC-2 ag: inactive; PPARg SRC-1 ag: inactive

What do the screens show for `CCc1cc2cc(C(=O)Nc3ccc(C)cc3)sc2s1`?
PPARg SRC3 recr: inactive; SRC2 TRFRET art: inactive; PPARg SRC-2 ag: 24; PPARg SRC-1 ag: inactive

Results for O=C(CCCN1C(=O)/C(=C/c2ccccc2Cl)SC1=S)NNC(=O)c1ccccc1Cl ?
PPARg SRC3 recr: inactive; SRC2 TRFRET art: inactive; SRC1 TRFRET art: inactive; SRC3 TRFRET art: inactive; PPARg SRC-2 ag: inactive; PPARg SRC-1 ag: inactive

What do the screens show for `Cc1c(C)c2ccc(OCc3ccc(C(=O)O)o3)c(C)c2oc1=O`?
PPARg SRC3 recr: inactive; SRC2 TRFRET art: inactive; PPARg SRC-2 ag: inactive; PPARg SRC-1 ag: inactive

What do the screens show for `CC(=O)C1=C(C)NC(SCC(=O)c2ccc(-c3ccccc3)cc2)=C(C#N)C1c1cccnc1` (stereo unspecified)?
PPARg SRC3 recr: inactive; SRC2 TRFRET art: 2094; PPARg SRC-2 ag: inactive; PPARg SRC-1 ag: inactive

How did Cc1ccc(C)c(CN2C(=O)C3CCCN3c3ccc(C#N)cc32)c1 (stereo unspecified) do in these assays?
PPARg SRC3 recr: inactive; SRC2 TRFRET art: inactive; PPARg SRC-2 ag: inactive; PPARg SRC-1 ag: inactive

How did Cc1oc(-c2cccc(Cl)c2)nc1CN1CCC(C(=O)N2CCN(c3ccccc3F)CC2)CC1 do in these assays?
PPARg SRC3 recr: inactive; SRC2 TRFRET art: inactive; SRC1 TRFRET art: 2346; SRC3 TRFRET art: inactive; PPARg SRC-2 ag: inactive; PPARg SRC-1 ag: inactive

How did C=CCn1c(SCc2nc3sc(C(=O)O)c(C)c3c(=O)[nH]2)nnc1-c1ccccc1 do in these assays?
PPARg SRC3 recr: inactive; SRC2 TRFRET art: inactive; SRC1 TRFRET art: inactive; SRC3 TRFRET art: inactive; PPARg SRC-2 ag: inactive; PPARg SRC-1 ag: inactive

Results for O=C(/C=C/c1c(Cl)cccc1Cl)N1CCN(c2ncccn2)CC1 ?
PPARg SRC3 recr: inactive; SRC2 TRFRET art: inactive; PPARg SRC-2 ag: inactive; PPARg SRC-1 ag: inactive

Results for COc1ccc([N+](=O)[O-])cc1NC(=O)C1CCCO1 (stereo unspecified) ?
PPARg SRC3 recr: inactive; SRC2 TRFRET art: inactive; SRC1 TRFRET art: inactive; SRC3 TRFRET art: inactive; PPARg SRC-2 ag: inactive; PPARg SRC-1 ag: inactive

Results for Cn1c(C(=O)NCc2ccco2)cc2c(=O)[nH]c3ccccc3c21 ?
PPARg SRC3 recr: inactive; SRC2 TRFRET art: inactive; SRC1 TRFRET art: 2510; SRC3 TRFRET art: inactive; PPARg SRC-2 ag: inactive; PPARg SRC-1 ag: 23

How did Cc1cc2cc(CNC(=O)Nc3ccc(Cl)c(Cl)c3)ccc2n1C do in these assays?
PPARg SRC3 recr: inactive; SRC2 TRFRET art: inactive; SRC1 TRFRET art: 2614; SRC3 TRFRET art: inactive; PPARg SRC-2 ag: inactive; PPARg SRC-1 ag: inactive

Results for COC(=O)c1ccccc1NC(=O)c1cc(-c2ccc(O)cc2)on1 ?
PPARg SRC3 recr: inactive; SRC2 TRFRET art: inactive; PPARg SRC-2 ag: inactive; PPARg SRC-1 ag: 35

What do the screens show for `CCOc1ccc(/C=N/n2cc(-c3ccccc3)[nH]c2=S)cc1`?
PPARg SRC3 recr: inactive; SRC2 TRFRET art: inactive; SRC1 TRFRET art: inactive; SRC3 TRFRET art: inactive; PPARg SRC-2 ag: inactive; PPARg SRC-1 ag: 24

How did Cc1cc(C)n(-c2nc(SCC(=O)Nc3nccs3)c3c4c(sc3n2)COC(C)(C)C4)n1 do in these assays?
PPARg SRC3 recr: inactive; SRC2 TRFRET art: inactive; PPARg SRC-2 ag: inactive; PPARg SRC-1 ag: 19

How did O=c1c2cnn(-c3ccccc3)c2nc(-c2cccs2)n1-c1cccc(Cl)c1 do in these assays?
PPARg SRC3 recr: inactive; SRC2 TRFRET art: inactive; SRC1 TRFRET art: inactive; SRC3 TRFRET art: 2389; PPARg SRC-2 ag: inactive; PPARg SRC-1 ag: inactive

How did Cc1ccc(-c2cc(-c3ccccc3)c(C#N)c(Br)n2)cc1 do in these assays?
PPARg SRC3 recr: inactive; SRC2 TRFRET art: inactive; SRC1 TRFRET art: 3299; SRC3 TRFRET art: inactive; PPARg SRC-2 ag: inactive; PPARg SRC-1 ag: 56

How did CCn1c2c(c3cc(OCC(C)C)ccc31)CCCC2=O do in these assays?
PPARg SRC3 recr: inactive; SRC2 TRFRET art: inactive; PPARg SRC-2 ag: inactive; PPARg SRC-1 ag: inactive

Results for CC(=O)c1c(N2CCN(c3ccc(F)cc3)CC2)nc(=S)n(Cc2ccccc2)c1C ?
PPARg SRC3 recr: inactive; SRC2 TRFRET art: inactive; SRC1 TRFRET art: inactive; SRC3 TRFRET art: 2117; PPARg SRC-2 ag: inactive; PPARg SRC-1 ag: inactive

How did N#Cc1c(-c2ccco2)nc(SCC(=O)Nc2cccc(Cl)c2)[nH]c1=O do in these assays?
PPARg SRC3 recr: inactive; SRC2 TRFRET art: 2164; PPARg SRC-2 ag: inactive; PPARg SRC-1 ag: inactive

What do the screens show for `CC(C)CCNC(=O)CCCn1c(=O)[nH]c2ccc(Br)cc2c1=O`?
PPARg SRC3 recr: inactive; SRC2 TRFRET art: inactive; PPARg SRC-2 ag: inactive; PPARg SRC-1 ag: inactive

What do the screens show for `COc1ccc(-c2noc(-c3ccc(Br)o3)n2)cc1OC`?
PPARg SRC3 recr: 36; SRC2 TRFRET art: inactive; PPARg SRC-2 ag: inactive; PPARg SRC-1 ag: inactive

Assay outcomes: PubChem, The Scripps Research Institute Molecular Screening Center
